# Assay results as given in PubChem BioAssay (Tox21).
# Records with an inconclusive call do not appear. A call without a number means that no potency is given here. Activity calls are given as the source filed them. The call rests on the fitted dose curve; in most records, active means well fitted inhibition curve with a large enough effect in the repeat runs; inconclusive means weak or mixed curves; inactive means flat fitted curve, though single readings scatter.
# Target: Luciferin 4-monooxygenase (Photinus pyralis) (UniProt P08659)
# Sequence (P08659 whole entry, looked up): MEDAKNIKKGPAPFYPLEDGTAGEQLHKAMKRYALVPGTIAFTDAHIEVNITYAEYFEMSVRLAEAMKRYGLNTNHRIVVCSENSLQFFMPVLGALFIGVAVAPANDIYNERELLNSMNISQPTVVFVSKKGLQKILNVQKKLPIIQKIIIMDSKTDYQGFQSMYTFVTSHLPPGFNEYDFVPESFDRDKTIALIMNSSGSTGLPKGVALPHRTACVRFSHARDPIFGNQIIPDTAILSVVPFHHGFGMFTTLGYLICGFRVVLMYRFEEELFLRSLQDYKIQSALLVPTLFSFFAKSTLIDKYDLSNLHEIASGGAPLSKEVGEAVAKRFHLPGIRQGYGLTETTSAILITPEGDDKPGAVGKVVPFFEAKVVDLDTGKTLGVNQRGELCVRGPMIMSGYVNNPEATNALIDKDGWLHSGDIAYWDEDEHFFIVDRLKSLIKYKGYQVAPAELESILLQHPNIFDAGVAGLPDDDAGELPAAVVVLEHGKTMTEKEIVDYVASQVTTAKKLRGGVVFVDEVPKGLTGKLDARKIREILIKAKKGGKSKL
# Experiment: qHTS assay to identify small molecule inhibitors of firefly luciferase (AID 1224835); further: nearly all actives have a fitted effect of over 25% in size
# Settings: purified P. pyralis luciferase, luminescence inhibition; series mostly up to 115 µM
# From the text: U.S. Tox21 Program National Center for Advancing Translational Sciences [NCATS] NIH Chemical Genomics Center [NCGC] U.S. Environmental Protection Agency [EPA] National Institutes of Environmental Health Sciences [NIEHS] National Toxicology Program [NTP] U.S. Food and Drug Administration [FDA] Tox21 Assay Overview: Firefly (Photinus pyralis) luciferase is one of the most commonly used transcriptional reporters. Firefly luciferase reporter-gene assays are generally considered one of the most sensitive assay types (Wood, 1995; Wood, 1998). However, it was initially observed, in 1991, by Thompson et al., that compounds that resemble the substrates of firefly luciferase (FLuc) can act as competitive inhibitors of the enzyme, and that these compounds, upon interaction with luciferase in the cell, can actually stabilize the protein and increase its half-life. Previous profiling work by other groups to determine the prevalence of compounds that affect FLuc enzymatic activity (PubChem AID 411) identified that ~3% of the MLSMR library (then at ~72K) inhibited FLuc. […] Thus the Tox21 10K library is profiled for activity against FLuc using a biochemical assay of purified FLuc and KM concentrations of FLuc substrates (D-luciferin and ATP).
# These assay plates were then treated with 23nL of compound or DMSO using a Kalypsys pin tool, which allows for delivery of a 6-point interplate titration of each compound to the assay plate (quantitative HTS.) 1 uL of firefly luciferase mix (containing 50 mM Tris acetate, pH 7.6, 0.04 uM P. pyralis luciferase, 0.01% Tween, 0.05% BSA and dH2O) was then delivered by FRD to each well. Luciferase activity was then measured using a ViewLux CCD imager.
row,Structure (SMILES),Potency
1,O=C1CCCc2ccccc21,inactive
2,O=C(O)c1cccc(Cl)c1Cl,inactive
3,C1CSCCS1,inactive
4,C=CCCC=C,inactive
5,CCNCCO,inactive
6,COc1nc(C)nc(NC(=O)NS(=O)(=O)c2ccccc2OCCCl)n1,inactive
7,CCN(CC)CCOc1ccc(Cc2ccccc2)cc1,inactive
8,O=Cc1ccc(F)c(Br)c1,inactive
9,C[C@]12CCC(=O)C=C1CC[C@@H]1[C@@H]2CC[C@@]2(C)[C@H]1CC[C@]2(O)C(=O)CO,inactive
10,CCCCCCCOC(=O)CCC,inactive
11,CC(=O)O[C@H]1CC[C@@]2(C)C(=CC[C@@H]3[C@@H]2CC[C@]2(C)C(C(C)=O)=CC[C@@H]32)C1,inactive
12,CC1(C)S[C@@H]2[C@H](NC(=O)C(C(=O)O)c3ccccc3)C(=O)N2[C@H]1C(=O)O (stereo not given in full),inactive
13,O=C(C(Cl)Cl)N1CCOC12CCCCC2,inactive
14,CN1CCN(c2c(F)cc3c(=O)c(C(=O)O)cn(CCF)c3c2F)CC1,inactive
15,CCCOCCC,inactive
16,C[C@@H](N)C(=O)O,inactive
17,CCOc1ccc(NC(N)=O)cc1,inactive
18,C=C(C)C(=O)OCCOP(=O)(O)O,inactive
19,OCc1ccccc1O,inactive
20,Cc1c(-c2ccccc2)oc2c(C(=O)OCCN3CCCCC3)cccc2c1=O,inactive

row,Structure (SMILES),Potency
1,C[C@]12C(=O)OC(=O)[C@H]1[C@H]1C=C[C@@H]2C1,inactive
2,CCCCc1ccc2nc(NC(=O)OC)[nH]c2c1,3.47 µM (active)
3,Nc1cccc(S(=O)(=O)O)c1,inactive
4,CCN(O)CC,inactive
5,NC/C=C/C(=O)O,inactive
6,CCCCOc1cc(C(=O)NCCN(CC)CC)c2ccccc2n1,inactive
7,CO[C@@]1(NC(=O)CSCC#N)C(=O)N2C(C(=O)O)=C(CSc3nnnn3C)CS[C@@H]21,inactive
8,Cc1cccc(C)c1NC(=O)CN1CCCCCC1,inactive
9,CS(=O)(=O)c1ccc([C@@H](O)[C@@H](CF)NC(=O)C(Cl)Cl)cc1,inactive
10,CCCNC(C)C(=O)Nc1c(C)csc1C(=O)OC (stereo not given),inactive
11,CN1CCN(N)CC1,inactive
12,CO[Si](C)(C)OC,inactive
13,NS(=O)(=O)c1cc(-c2nn[nH]n2)c(NCc2cccs2)cc1Cl,inactive
14,CCN1CC(CCN2CCOCC2)C(c2ccccc2)(c2ccccc2)C1=O (stereo not given),inactive
15,COc1ccccc1OCC(O)COC(N)=O (stereo not given),inactive
16,O=C1C=CC(=O)O1,inactive
17,Cc1nc(-c2ccccn2)ncc1C(=O)Nn1cc(C)c2cc(F)ccc21,inactive
18,CN(C)CCOc1ccccc1Cc1ccccc1,inactive
19,CCN(CCCc1ccccc1)CCCc1ccccc1,inactive
20,COC(=O)c1ccc(OC)cc1,inactive
